# Results as given in the supplement of paper PMC6555819.
# How the values were obtained:
# Test in all cases: PBM binding z-score (relative to random genomic background probes); higher = stronger binding; sequences stand for … in GC…GCGATTGACAGCGTAGAATGAAGG
# [1] = tested on: FXR:RXRa (NR concentration 270 nM, RXRa partner concentration 90 nM)
# Outline: (§1)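 Binding z-scores take random background probes as their reference. They come from custom Agilent 4×180K protein-binding microarrays incubated 1 h with ligand-free nuclear receptor dimers, with antibodies against each partner (one per run) detecting binding. Scanned fluorescence was regression-normalized.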
# [2] = tested on: LXRa:RXRa (NR concentration 270 nM, RXRa partner concentration 90 nM)
# Outline: as §1
# [3] = tested on: LXRa homodimer (NR concentration 270 nM)
# Outline: as §1
# [4] = tested on: LXRb:RXRa (NR concentration 270 nM, RXRa partner concentration 90 nM)
# Outline: as §1
# [5] = tested on: LXRb homodimer (NR concentration 270 nM)
# Outline: as §1
# [6] = tested on: PPARa:RXRa (NR concentration 270 nM, RXRa partner concentration 90 nM)
# Outline: as §1
# [7] = tested on: PPARg:RXRa (NR concentration 180 nM, RXRa partner concentration 90 nM)
# Outline: as §1
# [8] = tested on: PPARg:RXRa 270nM:90nM, anti-RXR (NR concentration 270 nM, RXRa partner concentration 90 nM)
# Outline: as §1
# [9] = tested on: PPARg:RXRa 30nM:10nM, anti-RXR (NR concentration 30 nM, RXRa partner concentration 10 nM)
# Outline: as §1
# [10] = tested on: PPARg:RXRa 90nM:30nM, anti-RXR (NR concentration 90 nM, RXRa partner concentration 30 nM)
# Outline: as §1
# [11] = tested on: PPARg:RXRa DBDmut IVT, anti-RXR (DBD mutation: RXRa K156A/R161A, NR concentration 270 nM, RXRa partner concentration 90 nM)
# Outline: as §1
# [12] = tested on: PPARg:RXRa IVT, anti-PPARg (NR concentration 270 nM, RXRa partner concentration 90 nM)
# Outline: as §1
# [13] = tested on: PPARg DBDmut:RXRa IVT, anti-PPARg (DBD mutation: PPARg1 K132A/R137A, NR concentration 270 nM, RXRa partner concentration 90 nM)
# Outline: as §1
# [14] = tested on: PPARg DBDmut IVT, anti-PPARg (DBD mutation: PPARg1 K132A/R137A, NR concentration 270 nM)
# Outline: as §1
# [15] = tested on: PPARg homodimer (NR concentration 180 nM)
# Outline: as §1
# [16] = tested on: PXR:RXRa (NR concentration 270 nM, RXRa partner concentration 90 nM)
# Outline: as §1
# [17] = tested on: PXR homodimer (NR concentration 270 nM)
# Outline: as §1
# [18] = tested on: RARa:RXR (NR concentration 270 nM, RXRa partner concentration 90 nM)
# Outline: as §1
# [19] = tested on: RARa homodimer (NR concentration 270 nM)
# Outline: as §1
# [20] = tested on: RARb:RXRa (NR concentration 270 nM, RXRa partner concentration 90 nM)
# Outline: as §1
Sequence,PBM binding z-score [1],PBM binding z-score [2],PBM binding z-score [3],PBM binding z-score [4],PBM binding z-score [5],PBM binding z-score [6],PBM binding z-score [7],PBM binding z-score [8],PBM binding z-score [9],PBM binding z-score [10],PBM binding z-score [11],PBM binding z-score [12],PBM binding z-score [13],PBM binding z-score [14],PBM binding z-score [15],PBM binding z-score [16],PBM binding z-score [17],PBM binding z-score [18],PBM binding z-score [19],PBM binding z-score [20]
CGAACTAGGTCAAGAACAGTGAATCTCCGCACGC,2.92,1.9,0.155,1.35,0.0467,4.39,6.53,6.17,2.93,5.49,8.01,8.06,0.866,0.438,1.15,0.968,-0.254,1.69,0.13,3.69
CCTACTGGGCCATTCAGACGTCATTGATCATATG,-0.301,-0.532,-0.873,-0.449,-0.437,0.168,0.616,0.206,0.0211,0.147,4.26,3.42,0.223,0.732,-0.0853,-0.71,-0.506,-0.696,-0.0635,-0.11
CGTCCAAGTTCAATGCTAGGTCAGTGAAAGCATT,3.05,3.56,2.36,1.92,0.297,2.42,-0.0137,0.79,-0.404,0.397,0.331,0.878,0.0119,0.59,2.95,4.21,4.73,3.6,1.33,3.79
ATCGAAAGGTCGTGAGGTGAGTATGCAGAAAGGC,5.14,4.02,0.302,2.91,0.303,5.19,3.67,4.56,1.24,3.19,0.289,2.19,1.46,1.35,1.5,2.98,-0.0975,4.43,0.592,4.01
ACTTACGGGTCAACGAGCTTATAGCACGCGTATA,6.23,3.9,0.0459,3.55,0.744,5.49,4.76,5.05,1.71,3.6,3.07,3.31,0.724,0.908,1.42,3.19,-0.152,4.16,0.825,4
ATCGAAAGGTCTTGAGGTGAGTATACAGAAAGGC,0.305,0.206,-0.36,0.394,-0.0662,1.68,1.15,0.897,0.286,0.647,-0.431,1.56,0.61,0.602,0.325,0.409,-0.368,1.43,0.103,2.13
TCTTGTAGATCAACAGAGGTTAAGAAAGTGCGCT,0.849,3.72,0.564,2.19,-0.36,2.09,0.162,1.64,2.33,1.98,1.7,0.862,0.181,0.408,0.896,3.06,0.45,1.95,0.0806,1.18
AGAATGAGGTTACCAAAAATCAGGGAAACGCTTG,1.63,2.73,-0.193,1.54,-0.426,3.2,2.49,2.98,0.857,2.25,4.5,3.48,1.31,0.817,0.553,1.04,-0.0178,1.76,0.389,2.08
GATTCAGGGTCAAGGCCAGAGTACGCGTATTGAT,6.98,5.3,0.175,4.43,0.317,6.12,6.43,6.72,3.1,5.41,3.79,4.63,1.51,0.0606,3.59,4.81,0.452,5.58,0.724,4.92
ATATTTAGGTTAGCTGGGGTCATTCAGACTAGGC,4.36,5.53,3.69,4.89,2.59,4.96,4.2,4.63,1.88,3.88,5.87,4.88,2.64,2.22,3.24,6.14,5.08,5.14,3.11,3.21
ATCTCTAGGTAAGACTCAATTCAGTGAAGAACGC,0.446,0.482,0.559,0.00858,0.847,0.0535,0.199,0.208,0.402,0.378,1.93,0.919,0.318,1.1,0.738,-0.0296,0.798,0.462,1.25,0.115
ACTATTAGTTGAGACGAGGGCGACCGATAGGTTG,0.0775,-0.2,0.0498,-0.401,8.35e-05,-0.485,0.629,-0.198,0.0514,-0.0518,0.0234,-0.184,0.772,0.784,0.303,0.205,0.117,0.144,0.456,0.332
ACTAGTTGGTCAGCTGAGGTCATACACAATTCGG,3.84,3.45,3.44,3.54,1.09,3.52,1.43,1.72,0.448,1.14,1.47,2.35,1.46,1.13,3.38,5.65,3.46,4.45,0.98,3.15
TCGAGTAGGTTAGGGGCATTCAGAATGGCGTCGA,0.42,0.257,-0.31,0.672,-0.239,1.39,0.676,1.98,1.13,1.76,1.95,1.44,-0.138,-0.987,1.13,0.245,0.264,0.141,-0.19,1.13
